# “And” between values parts separate entries of the source, which are not always exact repeats. Equal values may be shown once.
# Test system: HL-1
# Assay: cardiomyocyte survival under oxidative or metabolic stress – cell-based, panel, H9c2 and HL-1, ATP luminescence, set 2, SAR follow-up (AID 651871);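 also: cells exposed to stressor for 2 h before ATP readout; reference of the scale not given here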
# Conditions: H9c2/HL-1 cardiomyocytes, 2-deoxyglucose stress, with 2-deoxyglucose
# [1] = run 12, at 79 µM (top of the series)
SMILES,activity (protection/inhibition) [1],"activity (protection/inhibition) (run 12, at 19.8 µM (top of the series)) [%]"
CCOC(=O)c1cccc(NC(=O)CNC(=O)c2cc(-c3cc(OC)c(OC)c(OC)c3)nc3ccccc23)c1,63.3%,–
COc1ccc2c(c1OC)C(=O)N1c3ccccc3C(=O)N(Cc3cccc(Cl)c3Cl)C21 (centres undefined),65.5% and -16.5%,51
COc1ccc2nc(-c3cc(OC)c(OC)c(OC)c3)cc(C(=O)NCC(=O)Nc3ccc(C(C)=O)cc3)c2c1,62.5%,–
